The values that follow come from PubChem BioAssay (NCATS).

Molecules are shown by their SMILES. Several values for one entry are separate records, joined by “and”; a condition that tells them apart may be missing. Identical values can stand only once. Inconclusive results are not listed. Activity calls are given as the source filed them. Unless noted, calls follow the shape of the dose curve; as a rule, active = well fitted curve in the direction sought with a large enough effect; inconclusive = small, poorly fitted or top-dose-only effect, or another doubt; inactive = no such curve, though single readings can be large; an effect the other way counts as inactive or inconclusive.

Assay [1] can be described thus: qHTS to identify inhibitors of the type 1 interferon - major histocompatibility complex class I in skeletal muscle: primary screen against the NCATS Mechanism Interrogation Plate v5.0 (MIPE) Libary (AID 1347411). Also: nearly all actives have a fitted effect of over 65% in size. Also: potency is read from the fitted curve at half-maximal effect.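 As to activity change, negative = inhibition: plate controls were vehicle for no effect and reference inhibitor for full effect.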 The method, boiled down:
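Immortalized human C25cl48 myoblasts with HiBit knocked into endogenous HLA-B*08:01 were stimulated with 4.0 ng/ml IFN-beta and exposed to compounds (11-point 1:3 titration, top 46 uM final) for 24 hrs at 37 C; HiBiT lytic luminescence measured.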
For orientation: Quantitative high-throughput screening tests each substance at several concentrations.

Assay [2] concerns the target Calcium and integrin-binding protein 1 (Homo sapiens) (UniProt Q99828). In words: Primary qHTS for Identification of Calcium Integrin Binding Protein 1 (CIB1) Competitor (AID 1508620).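 Also: GST tagged CIB1 binding a fluorescein labelled alphaIIb integrin peptide tracer; top concentration of the series differs between compounds; % is scaled to controls: 0 for no effect and ±100 for the full control effect.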 The method, boiled down: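 Fluorescence polarization competition: CIB1-GST (1 uM final) preincubated with compound 15 min at room temperature, then FITC-labeled alphaIIb peptide (100 nM final) added for another 15 min. Polarization read at Ex 480/Em 540.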

Assay [3] in a line: Primary qHTS for small molecule stabilizers of the endoplasmic reticulum resident proteome: Secreted ER Calcium Modulated Protein (SERCaMP) assay (AID 1508630). Also: % is scaled to controls: 0 for no effect and ±100 for the full control effect. The gist of the method: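 GLuc-SERCaMP-expressing SH-SY5Y cells, pretreated 16 h with compound, are challenged with thapsigargin to empty ER calcium stores; after 4 h, coelenterazine is added directly to the medium and luminescence is imaged.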

Assay [4] addresses Cytochrome P450 2C9 (Homo sapiens) (UniProt P11712). In words: Cytochrome P450 family 2 subfamily C member 9 (CYP2C9) small molecule antagonists: luciferase biochemical (cell-free) qHTS assay (AID 1645842; active = well fitted curve in the direction sought with a large enough effect in the repeat runs; an effect the other way counts as inactive or inconclusive; also: potency is read from the fitted curve at half-maximal effect; nearly all actives have a fitted effect of over 55% in size). The method, boiled down: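 Luminescence, after 20 min with luciferin detection reagent, reflected CYP2C9 turnover during a 1 h NADPH-driven reaction at 37C. Enzyme-substrate mix contained 0.4% bovine serum albumin and was preincubated with compound 10 min at room temperature.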

Assay [5] in a line: Primary qHTS for inhibitors of nuclear receptor binding SET domain protein 2 (NSD2) in an isogenic RCH-ACV NSD2 p.E1099K mutant (9B) (AID 1645876). Also: nearly all actives have a fitted effect of over 70% in size. Also: potency is read from the fitted curve at half-maximal effect.
The nature of assay [6]: Primary qHTS for inhibitors of nuclear receptor binding SET domain protein 2 (NSD2) in an RCH-ACV wild type WT cells (2C) (AID 1645877). Also: nearly all actives have a fitted effect of over 70% in size. Also: potency is read from the fitted curve at half-maximal effect.
Assay [7] concerns the target Catechol O-methyltransferase (Homo sapiens) (UniProt P21964). Briefly: Confirmatory Screen for Target Class Profiling of Small Molecule Inhibitors of Methyltransferases (AID 1745852; calls by dose curve; as to activity change, negative = inhibition: % is scaled to controls: 0 for no effect and ±100 for the full control effect). The conditions noted are these: MTase-Glo luminescence, SAH detection, recombinant enzyme; measured here: COMT max response; stronger effect = lower value.
Assay [8] addresses Guanidinoacetate N-methyltransferase (Homo sapiens) (UniProt Q14353). The description is as above. The conditions noted are these: activity change, negative = inhibition: at 57.3 µM (top of the series).
The target of assay [9] is Nicotinamide N-methyltransferase (Homo sapiens) (UniProt P40261). The assay is described as above. The conditions noted are these: MTase-Glo luminescence, SAH detection, recombinant enzyme; measured here: NNMT max response; stronger effect = lower value.
Nicotinamide N-methyltransferase (Homo sapiens), sequence (P40261 whole entry, looked up): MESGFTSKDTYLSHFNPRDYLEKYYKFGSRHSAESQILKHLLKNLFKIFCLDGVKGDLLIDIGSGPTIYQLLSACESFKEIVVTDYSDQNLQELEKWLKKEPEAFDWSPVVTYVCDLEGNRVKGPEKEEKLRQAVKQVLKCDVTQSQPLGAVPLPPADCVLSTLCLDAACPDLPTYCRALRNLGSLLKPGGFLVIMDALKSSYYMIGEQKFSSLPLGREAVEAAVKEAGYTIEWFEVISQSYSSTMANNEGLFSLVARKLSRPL

Calcium and integrin-binding protein 1 (Homo sapiens), sequence (Q99828 whole entry, looked up): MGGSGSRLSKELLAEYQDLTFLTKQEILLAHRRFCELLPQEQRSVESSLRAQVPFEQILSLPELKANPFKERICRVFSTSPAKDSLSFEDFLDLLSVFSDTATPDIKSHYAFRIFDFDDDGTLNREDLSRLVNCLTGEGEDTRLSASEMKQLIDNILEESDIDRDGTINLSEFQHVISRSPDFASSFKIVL
Catechol O-methyltransferase (Homo sapiens), sequence (P21964 whole entry, looked up): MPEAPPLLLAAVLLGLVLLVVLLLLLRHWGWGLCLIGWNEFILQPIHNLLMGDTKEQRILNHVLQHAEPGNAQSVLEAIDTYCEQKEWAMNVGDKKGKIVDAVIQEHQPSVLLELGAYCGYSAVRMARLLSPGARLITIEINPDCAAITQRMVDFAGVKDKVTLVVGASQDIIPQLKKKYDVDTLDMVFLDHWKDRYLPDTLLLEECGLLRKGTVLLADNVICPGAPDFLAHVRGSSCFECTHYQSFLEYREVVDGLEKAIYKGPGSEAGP
Cytochrome P450 2C9 (Homo sapiens), sequence (P11712 whole entry, looked up): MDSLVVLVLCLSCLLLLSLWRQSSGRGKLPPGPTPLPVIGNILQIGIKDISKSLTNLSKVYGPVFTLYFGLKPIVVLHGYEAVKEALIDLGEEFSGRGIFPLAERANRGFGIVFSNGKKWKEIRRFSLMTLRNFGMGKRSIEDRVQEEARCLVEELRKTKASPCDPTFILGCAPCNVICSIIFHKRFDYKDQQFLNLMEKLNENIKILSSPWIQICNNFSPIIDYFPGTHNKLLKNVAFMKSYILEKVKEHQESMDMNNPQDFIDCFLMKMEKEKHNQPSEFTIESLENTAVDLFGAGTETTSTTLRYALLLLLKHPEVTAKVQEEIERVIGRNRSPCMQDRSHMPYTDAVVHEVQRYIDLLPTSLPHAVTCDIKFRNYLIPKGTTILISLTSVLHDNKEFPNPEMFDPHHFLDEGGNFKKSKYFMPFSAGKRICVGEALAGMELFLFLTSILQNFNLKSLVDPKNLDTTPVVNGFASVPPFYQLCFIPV

For the compound `FC(F)(F)c1ccc(Nc2nc3ccc(Oc4ccnc(-c5ncc(C(F)(F)F)[nH]5)c4)cc3[nH]2)cc1`, the Potency result in assay [1] and in [2] was “inactive” throughout. In assay [3], the outcome was “inactive”. Further, the Potency was 23900 nM (active) in [4], 14.8 µM (active) in assay [5] and 23.5 µM (active) in [6].
Take `Nc1nc(=O)n([C@H]2C[C@H](O)[C@@H](CO)O2)cc1F`: the Potency entry in assay [1] and in assay [2] was “inactive” throughout. The outcome in [3] is “inactive”. Moreover, the results for the Potency in assay [5] and in [6] were 0.0118 µM (active) and 0.0148 µM (active), respectively.
For the compound `c1coc(CNc2ncnc3nc[nH]c23)c1`, the Potency entry in [1], in [2], in assay [5] and in [6] was “inactive” each time. Besides, the outcome in assay [3] is “inactive”.
`Nc1nc(N)c2nc(-c3cccc(O)c3)c(-c3cccc(O)c3)nc2n1`: the Potency entry in assay [1] and in assay [2] was “inactive” each time. The outcome in assay [3] was “inactive”. For the same compound, the Potency was 16.4 µM (active) and 18.6 µM (active) in assay [5]; 13 µM (active) and 16.6 µM (active) in assay [6].
On to `CC(C(C)N1CC(=O)NC(=O)C1)N1CC(=O)NC(=O)C1` (stereo not drawn), for which the Potency entry in [1] and in assay [2] was “inactive” in each case. Also, the outcome in assay [3] is “inactive”. The Potency was 5.25 µM (active) in [5] and 3.32 µM (active) in [6].
In the case of `O=C(Nc1cccc(Nc2ncc(Br)c(NCCc3cnc[nH]3)n2)c1)N1CCCC1`, the figures for the Potency in assay [1], in assay [5] and in [6] were 5870 nM (active), 0.934 µM (active) and 0.59 µM (active), respectively. In assay [2], the Potency entry is “inactive”. For the same compound, in assay [3], the outcome was “inactive”.
As for `CC(=O)O[C@H]1C[C@@H]2CC[C@H]3[C@H]4C[C@H]([N+]5(C)CCCCC5)[C@@H](OC(C)=O)[C@@]4(C)CC[C@@H]3[C@@]2(C)C[C@H]1[N+]1(C)CCCCC1`, the Potency result in assay [1], in [2], in assay [5] and in [6] was “inactive” in each case. Also, the outcome in assay [3] is “inactive”.
As to `CCOC(=O)[C@@H](N)Cc1ccc(-c2cc(O[C@H](c3ccc(Cl)cc3-n3ccc(C)n3)C(F)(F)F)nc(N)n2)cc1`, the figures for the Potency in [1], in assay [4] and in [6] were 9300 nM (active), 6010 nM (active) and 23.5 µM (active), respectively. In assay [2], the Potency entry is “inactive”. In assay [3], the outcome was “inactive”. The results for the activity in [7] and in [9] were -0.461% and -31.8%, respectively. This compound yielded an activity change, negative = inhibition in [8] of 0%.
Consider `CC(C)NC[C@@H](C(=O)N1CCN(c2ncnc3c2[C@H](C)C[C@H]3O)CC1)c1ccc(Cl)cc1`, for which the Potency entry in assay [1] and in assay [2] was “inactive” each time. For the same compound, the outcome in assay [3] is “inactive”. The Potency in [5] was 1.66 µM (active); in assay [6], 2.63 µM (active).
Turning to `C[C@@H]1CC[C@@]2(OC1)OC1CC3C4CC=C5CC(O)CCC5(C)C4CCC3(C)C1[C@@H]2C` (stereo partly drawn), the Potency result in assay [1], in assay [2], in assay [5] and in assay [6] was “inactive” throughout. Further, the outcome in [3] was “inactive”.
Turning to `CC(Oc1ccc(O)cc1)(P(=O)(O)O)P(=O)(O)O`, the Potency entry in [1], in assay [2], in assay [5] and in assay [6] was “inactive” each time. Besides, in assay [3], the outcome is “inactive”.
With `O=S(=O)(O)CCSSCCS(=O)(=O)O`, the Potency result in assay [1], in [2], in [5] and in assay [6] was “inactive” throughout.
`C[C@@H]1C(=O)O[C@H]2CC34[C@H]5C[C@@H](C(C)(C)C)C36[C@H](OC(=O)[C@@H]6O)O[C@@]4(C(=O)O5)[C@]21O` (stereo partly drawn): the Potency result in assay [1], in assay [2], in [5] and in [6] was “inactive” in each case. Further, the outcome in assay [3] was “inactive”.
For the compound `C[C@H](CCC(=O)O)[C@H]1CCC2C3C[C@H](O)[C@@H]4C[C@H](O)CC[C@]4(C)C3CC[C@@]21C` (stereo partly drawn), the Potency result in assay [1], in assay [2], in assay [5] and in assay [6] was “inactive” throughout. Moreover, the outcome in assay [3] was “inactive”.
Regarding `C[C@H](NC(=O)[C@@H](O)c1cc(F)cc(F)c1)C(=O)N[C@@H]1C(=O)N(C)c2ccccc2-c2ccccc21`, the Potency result in assay [1], in assay [2], in assay [5] and in assay [6] was “inactive” throughout.
Regarding `O=C1NCCc2[nH]c(-c3ccncc3)cc21`, the figures for the Potency in [1], in assay [5] and in assay [6] were 2080 nM (active), 2.35 µM (active) and 1.32 µM (active), respectively. In addition, the Potency result in [2] was “inactive”. The outcome in assay [3] was “inactive”.
As for `COc1cc(O)c2c(c1)C1OC1C[C@H](O)[C@H](O)C(=O)C=CC[C@H](C)OC2=O` (stereo partly drawn), the Potency in assay [1] is 13100 nM (active); in assay [5], 3.72 µM (active); in [6] it was 3.32 µM (active). Besides, the Potency entry in assay [2] was “inactive”. In addition, the outcome in assay [3] was “inactive”.
Regarding `C[C@H]1[C@@H](OC(=O)CCC(=O)O)O[C@@H]2O[C@@]3(C)CC[C@@H]4[C@H](C)CC[C@@H]1[C@@]24OO3`, the Potency result in assay [1] and in [2] was “inactive” throughout. Further, the outcome in [3] is “inactive”. In addition, the Potency was 1.86 µM (active) in assay [5] and 1.48 µM (active) in [6].
Turning to `CC(Cc1ccc(O)c(O)c1)(NN)C(=O)O` (stereo not drawn), the Potency result in [1] and in assay [2] was “inactive” in each case. In [3], the outcome was “inactive”. In assay [6], the Potency is 29.5 µM (active).
For the compound `CCN(C(=O)c1c(O)c2c(Cl)cccc2n(C)c1=O)c1ccccc1`, the Potency result in [1], in assay [2] and in assay [6] was “inactive” each time. The outcome in [3] is “inactive”.
Turning to `CCS(=O)(=O)Nc1ccc2[nH]c(O)c(C(=Nc3ccc(CN4CCCCC4)cc3)c3ccccc3)c2c1`, the Potency was 2620 nM (active) in assay [1], 0.148 µM (active) in assay [5] and 0.0295 µM (active) in assay [6]. In addition, in assay [2], the Potency entry is “inactive”. In addition, in [3], the outcome is “inactive”.
Turning to `c1cc(N[C@@H]2CCNC2)nc(-c2cnc3ccc(-c4cn[nH]c4)cn23)c1`, the Potency in [1] was 829 nM (active); in assay [5], 2.63 µM (active); in assay [6], 0.934 µM (active). For the same compound, the Potency entry in [2] and in assay [8] was “inactive” each time. Further, the outcome in assay [3] is “inactive”. Besides, the activity is -4.23% in assay [7] and -7.42% in [9].
As for `Cc1ccc(O)c(C(CCN(C(C)C)C(C)C)c2ccccc2)c1` (stereo not drawn), the Potency result in assay [1], in [2], in [5] and in [6] was “inactive” in each case. The outcome in assay [3] was “inactive”.
